# High-throughput results (PubChem BioAssay)
# D1 ag: human D1 receptor agonism; P21728; actives 1% (n = 360,000); HEK293 T-REx D1 cells, calcium flux, agonist mode; activation, % at 2 µM; note: 0% is about no effect
#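 Inducible HEK293 T-REx D1 cells, force-coupled to calcium signalling, were plated at 4000 cells/well with tetracycline and held overnight at 30 C. After no-wash calcium dye loading, compound-evoked calcium rise over 180 s flagged agonists.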
# TRHR enhancer-1: allosteric enhancers of human TRH receptor. P34981. TRHR cells, fluo-8 calcium fluorescence, EC20 TRH enhancement. AID 493056. enhancement, % at 2 µM. actives 0.66% (n = 360,000); in the data active = enhancement above about 30%; note: 0% is about no effect
# Target sequence (P34981 whole entry, looked up): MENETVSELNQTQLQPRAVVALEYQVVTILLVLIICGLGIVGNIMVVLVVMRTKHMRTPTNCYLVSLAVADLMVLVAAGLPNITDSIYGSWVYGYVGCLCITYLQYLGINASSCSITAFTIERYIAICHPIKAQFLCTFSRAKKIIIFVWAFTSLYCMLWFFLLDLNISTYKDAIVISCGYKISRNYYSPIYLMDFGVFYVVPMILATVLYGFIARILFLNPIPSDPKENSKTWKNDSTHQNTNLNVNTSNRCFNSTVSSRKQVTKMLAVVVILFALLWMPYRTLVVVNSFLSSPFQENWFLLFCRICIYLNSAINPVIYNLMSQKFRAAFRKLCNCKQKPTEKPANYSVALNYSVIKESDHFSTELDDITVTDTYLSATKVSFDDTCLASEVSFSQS
#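 TRHR-expressing cells loaded with fluo-8 calcium dye were read kinetically (ex 480/em 530) during compound addition, then stimulated with an EC20 of TRH (10 nM final). Enhancement of the Gq-mediated intracellular calcium response was scored.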
# TRHR agonist-1: activates the human TRH receptor; activation, % at 2 µM; actives 0.18% (n = 360,000); TRHR cells, calcium flux fluo-8, FDSS agonist mode; note: 0% is about no effect
#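 TRHR-expressing cells, plated overnight in medium with 10% serum, were loaded with fluo-8 calcium dye at room temperature. After a 10 s baseline, library compound was pin-added and calcium release was recorded kinetically (ex 480/em 530) as agonist response.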
# D1 PAM: enhances dopamine response at the human D1 receptor. potentiation, % at 10 µM. actives 0.036% (n = 360,000). P21728. AID 504651. HEK293 TREx D1 cells, calcium flux, dopamine EC20 potentiation; in the data active = potentiation above about 30%; note: 0% is about no effect
# LDHA block: LDHA (human) enzyme inhibition; actives 0.15% (n = 480,000); P00338; activity change, % (values are at about 110 or 230 µM); purified LDHA, NADH/diaphorase-resazurin fluorescence; active compounds read low; AID 1347041; in the data active = activity change below about -30%; inconclusive = mostly about -25% to -30%;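 note: plate controls were DMSO wells for no effect and wells without enzyme for full effect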
#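 Resorufin fluorescence (ex540/em590), read at 0 and 20 min after diaphorase/resazurin addition, reports the NADH left after a 5 min room-temperature reaction of 2 nM human LDH5 with 0.06 mM NADH and 0.2 mM pyruvate.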
# D1 antagonist: antagonists of human D1 dopamine receptor. HEK293 TREx D1 cells, calcium flux, dopamine EC80; active compounds read low. activity change, negative = inhibition, % at 10 µM. actives 3.2% (n = 360,000); in the data active = activity change below about -30%; note: % is set by controls: 0 for no effect and ±100 for the full control effect
#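 Antagonism measured as reduced calcium response to an EC80 dopamine addition following 180 s compound pre-read; cells were inducible HEK293 Trex D1 plated overnight at 30 C, read kinetically at 1 cycle/sec.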
# TRHR enhancer-2: human TRH receptor allosteric enhancement confirmation. shares compounds with TRHR enhancer-1. TRH receptor cell assay, enhancer confirmation qHTS. activity change, negative = inhibition, % at 46.1 µM. 970 tested, under 10 active; active = well fitted curve in the direction sought with a large enough effect; inconclusive = small, poorly fitted or top-dose-only effect, or another doubt; inactive = no such curve, though single readings can be large; an effect the other way counts as inactive or inconclusive;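 note: compound effect scored on response to added TRH at EC20 of 10 nM; 0% is about no effect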
# TRHR agonist-2: confirmation of human TRH receptor agonists | actives 8% (n = 970) | TRHR-expressing cells, agonist activation read-out | Potency, µM (highest dose often 46.1 µM), inactives show top-dose activation, most hits filed as activators | shares compounds with TRHR enhancer-1 | AID 493078; active = well fitted curve in the direction sought with a large enough effect; inconclusive = small, poorly fitted or top-dose-only effect, or another doubt; inactive = no such curve, though single readings can be large; an effect the other way counts as inactive or inconclusive; note: potency is the fitted concentration of half-maximal effect; 0% is about no effect; nearly all actives have a fitted effect of over 75% in size
# Numbers without * were called inactive; ? = inconclusive; nt = not tested or not shown. Shown are actives, neighbours in structure and some others; about 3.6% of the full set was active somewhere. Cut-off read from the data, not from the text of the source, unless noted: active = activation above about 30%; inactive = the rest.
SMILES,D1 ag,TRHR enhancer-1,TRHR agonist-1,D1 PAM,LDHA block,D1 antagonist,TRHR enhancer-2,TRHR agonist-2
Cc1cccc(N2CCN(CC(=O)Nc3nncs3)CC2)c1C,nt,nt,nt,nt,8,nt,nt,nt
COc1ccc(C(=O)N2CCN(Cc3ccccc3C(F)(F)F)CC2)cc1,7,-8,32*,0,-11,-4,-3,1%
CCc1[nH]nc2c1C1(C(=O)Nc3ccc(Cl)cc31)C(C#N)=C(N)O2 (stereo not drawn),nt,nt,nt,nt,3,nt,nt,nt
O=C(Cc1coc(-c2ccccc2)n1)NCCN(C(=O)Cc1coc(-c2ccccc2)n1)C1CC1,nt,nt,nt,nt,4,nt,nt,nt
Cn1c(=O)c2c(ncn2CC(=O)NC2CCCCC2)n(C)c1=O,4,0,0,5,-3,6,nt,nt
CCCCCC(=O)N1C[C@@H](O)[C@H](n2cc(-c3ccc(F)cc3)nn2)C[C@@H]1c1ccc(C)cc1,nt,nt,nt,nt,-19,nt,nt,nt
CCc1nnc(NC(=O)CCC(=O)N2CCN(Cc3cc(Cl)ccc3OC)CC2)s1,4,64*,0,-7,-12,7,0,2%
CCc1ccccc1NC(=O)c1ccc2c(Cl)c3c(nc2c1)CCC3,nt,nt,nt,nt,0,nt,nt,nt
CCc1ccc(S(=O)(=O)/N=C2\C=C(NS(=O)(=O)c3ccccc3)C(=O)c3ccccc32)cc1,-1,49*,-1,-2,11,-19,-7,2%
COc1ccc(Oc2c(C)oc3cc(OCC(=O)Nc4ccccc4F)ccc3c2=O)cc1,nt,nt,nt,nt,-4,nt,nt,nt
COc1cccc(CN(C)C(=O)c2ccc(S(=O)(=O)Nc3ccccc3F)cc2)c1OC,1,48*,0,-6,-13,2,-3,4%
Cc1c(Cl)cccc1NC(=S)N(CCCN1CCOCC1)Cc1ccco1,3,15,0,-4,-1,-11,nt,nt
CC(C)=CC(=O)Nc1ccc(Br)cc1F,nt,nt,nt,nt,-1,nt,nt,nt
Cc1ccc(C)c(OCc2nc3ccccc3[nH]2)c1,2,-5,5,0,-4,-8,nt,nt
O=C(N/N=C/c1c(O)ccc2ccccc12)c1ccc(CO)nc1,23,1,32*,-3,4,10,4,?
C/C(=N/Nc1ccc(S(N)(=O)=O)cc1[N+](=O)[O-])c1cc(Cl)ccc1Cl,nt,nt,nt,nt,10,nt,nt,nt
CC(=O)c1ccc(NC(=O)C(C)OC(=O)C2=CN3CCS(=O)(=O)N=C3C=C2)cc1 (stereo not drawn),nt,nt,nt,nt,6,nt,nt,nt
COc1cc2[nH]c(=O)n(Cc3ccc(C(=O)NCc4ccccc4)cc3)c(=O)c2cc1OC,1,3,0,3,-5,47,nt,nt
CCN(CC)C(=S)SC(C)c1nc(N)nc(N(C)C)n1 (stereo not drawn),nt,nt,nt,nt,8,nt,nt,nt
Cc1ccsc1/C=N/N=C1c2ccccc2-c2ccccc21,nt,nt,nt,nt,8,nt,nt,nt
COc1ccc(NC(=O)COC(=O)c2ccc(N3CCCC3=O)cc2)cc1OC,3,43*,0,-8,-6,12,4,-1%
CC(=O)c1sc(Cc2cccc(Cl)c2)nc1C,nt,nt,nt,nt,10,nt,nt,nt
Cc1ccc(OCC(O)Cn2c(=N)n(Cc3ccccc3)c3ccccc32)cc1 (stereo not drawn),10,8,1,-5,2,-5,nt,nt
c1coc(-c2ccnc3ncnn23)c1,5,49*,-1,-3,-6,2,-5,-1%
CCCNc1c(NC(=O)c2ccccc2OCC)c(=O)oc2ccccc12,nt,nt,nt,nt,3,nt,nt,nt
SMILES,D1 ag,TRHR enhancer-1,TRHR agonist-1,D1 PAM,LDHA block,D1 antagonist,TRHR enhancer-2,TRHR agonist-2
O=C(CCn1c(=O)sc2ccccc21)Nc1ccon1,-2,43*,0,-5,-12,23,-2,1%
CCN1CCCC(NC(=O)c2cc([N+](=O)[O-])ccc2OC)C1 (stereo not drawn),5,42*,1,6,-1,3,-3,-1%
COc1ccccc1CNC(=O)COC(=O)Cc1cccs1,2,43*,-1,0,-12,8,-6,1%
COc1ccc(NC(=O)CN(C)C(=O)CNC(=O)c2sc3ccccc3c2Cl)cc1,1,45*,0,-9,0,-1,1,1%
CC1CCCCN1CCNC(=O)CN1C(=O)COc2ccccc21 (stereo not drawn),2,51*,0,-1,-4,2,5,1%
O=C(c1ccc(C(F)(F)F)cc1)C1CCCN(C(=O)CN2CCCC2=O)C1 (stereo not drawn),0,56*,0,-2,-11,22,-3,4%
CCn1ncc(CN2CCC(C(=O)Nc3cccc(-c4cccc(F)c4)c3)CC2)c1C,19,5,2,-9,1,-21,nt,nt
COc1cc(CNC(C)C23CC4CC(CC(C4)C2)C3)ccc1OCC(=O)NC(C)(C)C (stereo not drawn),37*,-16,43*,0,0,2,-2,?
O=c1/c(=C/c2ccc(O)c([N+](=O)[O-])c2)sc2nc3ccccc3n12,7,0,0,-8,-2,-2,nt,nt
COc1ccc(C(CNC(=O)CCNS(=O)(=O)c2ccc(Br)cc2)N2CCCC2)cc1 (stereo not drawn),48*,48*,0,-8,0,-63*,-6,5%
Cc1ccc(CNC(=O)C2CCCN2S(=O)(=O)c2ccc(F)cc2)cc1 (stereo not drawn),0,47*,-1,-5,-13,13,-4,2%
CCCCOc1ccc(C(=O)NCC(=O)N2CC(C)CC(C)C2)cc1 (stereo not drawn),4,-3,40*,nt,-2,-3,-7,5%
Nc1nc(SCC(=O)N2CCCC2)[nH]c(=O)c1-c1ccccc1,0,0,0,-2,-2,5,nt,nt
Cc1ccc(C)c(NC(=O)C[n+]2ccccc2)c1,1,65*,0,30,-3,11,4,-1%
CCOC(=O)c1ccc(NC(=O)c2ncoc2-c2cccc(OC)c2)cc1,nt,nt,nt,nt,2,nt,nt,nt
OCC1(Cc2ccccc2F)CCCN(CC2CCCCC2)C1 (stereo not drawn),1,6,0,-22,-2,-8,nt,nt
COc1cccc(C2CC(c3ccc(NS(C)(=O)=O)cc3)=NN2C(=O)c2ccccc2)c1OC (stereo not drawn),6,50*,0,-2,2,-21,-5,4%
CC1(c2ccc(Cl)cc2)NC(=O)N(CC(=O)NCCC2=CCCCC2)C1=O (stereo not drawn),4,81*,0,1,2,12,0,1%
COc1ccccc1NC(=O)CN1CCC(n2c(C)nc3cc(F)ccc32)CC1,2,5,2,-11,-18,8,nt,nt
